Experimental data as given in PubChem BioAssay (EPA / NIEHS).
“And” between values parts separate entries of the source, which are not always exact repeats. Equal values may be shown once. Records with an inconclusive call do not appear. The source holds several records for some structures; these can differ, active in one and inactive in another. The source made the active and inactive calls. The calls were made as follows, unless noted: active = hit-call score of the fitted dose curve at least 0.9, where 1 is the maximum; inconclusive = response in the unintended direction; inactive = score below 0.9.

Assays:
[1] = biological target: Peroxisome proliferator-activated receptor gamma (Homo sapiens) (UniProt P37231); experiment: ATG_PPARg_TRANS: Attagene TRANS-FACTORIAL HepG2 Assay for human Peroxisome Proliferator-activated Receptor-gamma (PPARg) (AID 2283007)
How it was run: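 Human hepatoma HepG2, transient MRTU transfection, 24 h treatment. mRNA reporter signal by RT-PCR plus capillary electrophoresis, fluorescence detection; fitted for increase over DMSO negative control.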

[2] = biological target: Nuclear receptor subfamily 1 group I member 2 (Homo sapiens) (UniProt O75469); experiment: ATG_PXR_TRANS: Attagene TRANS-FACTORIAL HepG2 Assay for human Pregnane X Receptor (PXR) (AID 2283008)
How it was run: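 HepG2 cells transiently transfected with multiple reporter units, here a PXR-GAL4 chimera driving a GAL4-UAS reporter; 24 h compound exposure. Reporter mRNA measured by RT-PCR, FAM labelling and capillary electrophoresis; gain of signal fitted against DMSO baseline.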

[3] = biological target: human Retinoic Acid Receptor gamma (RARg), RARG (gene 5916) (UniProt P13631); experiment: ATG_RARg_TRANS: Attagene TRANS-FACTORIAL HepG2 Assay for human Retinoic Acid Receptor gamma (RARg) (AID 2283009)
How it was run: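 HepG2 transiently transfected with GAL4-UAS reporter units and chimeric NR-Gal4 constructs; 24 h compound exposure. Reporter mRNA quantified by RT-PCR, FAM labeling, HpaI digestion and capillary electrophoresis; gain-of-signal versus DMSO.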

[4] = biological target: human Retinoid X Receptor beta (RXRb), RXRB (gene 6257) (UniProt P28702); experiment: ATG_RXRb_TRANS: Attagene TRANS-FACTORIAL HepG2 Assay for human Retinoid X Receptor beta (RXRb) (AID 2283013)
How it was run: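 HepG2 cells were transiently transfected with multiplexed GAL4-UAS reporters and a chimeric RXRb-Gal4 construct, then exposed for 24 h. Reporter mRNA was quantified by RT-PCR, FAM labeling, HpaI digestion and capillary electrophoresis; gain of signal was scored against DMSO.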

[5] = biological target: human Thyroid Receptor alpha (THRa1), THRA (gene 7067) (UniProt P10827); experiment: ATG_THRa1_TRANS: Attagene TRANS-FACTORIAL HepG2 Assay for human Thyroid Receptor alpha (THRa1) (AID 2283014)
How it was run: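 HepG2 cells transiently transfected with multiplexed GAL4-UAS reporter units for exogenous chimeric THRa1-Gal4; reporter mRNA measured 24 h after dosing by RT-PCR, 6-FAM labelling, HpaI digestion and capillary electrophoresis. Gain-of-signal fitted versus DMSO baseline.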

[6] = biological target: human RAR-related Orphan Receptor beta (RORb), RORB (gene 6096) (UniProt Q92753); experiment: ATG_RORb_TRANS: Attagene TRANS-FACTORIAL HepG2 Assay for human RAR-related Orphan Receptor beta (RORb) (AID 2283010)
How it was run: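 HepG2 cells transiently transfected with GAL4-UAS reporter units expressing chimeric NR-Gal4 protein; reporter mRNA measured 24 h after dosing by RT-PCR, 6-FAM labelling and capillary electrophoresis. Gain-of-signal fitted relative to DMSO baseline.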

[7] = biological target: human RAR-related Orphan Receptor gamma (RORg), RORC (gene 6097) (UniProt P51449); experiment: ATG_RORg_TRANS: Attagene TRANS-FACTORIAL HepG2 Assay for human RAR-related Orphan Receptor gamma (RORg) (AID 2283011);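 as to AC50: potency for induction of reporter transcripts above DMSO so activators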
How it was run: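 Readout: reporter transcript induction (RT-PCR, fluorescent primer extension, capillary electrophoresis) after 24 h compound exposure of transiently transfected HepG2 cells carrying a RORg-Gal4 chimera and GAL4-UAS reporters; DMSO served as baseline, with increasing signal fitted.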

[8] = biological target: Retinoic acid receptor RXR-alpha (Homo sapiens) (UniProt P19793); experiment: ATG_RXRa_TRANS: Attagene TRANS-FACTORIAL HepG2 Assay for human Retinoid X Receptor alpha (RXRa) (AID 2283012)
How it was run: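 HepG2 cells transiently transfected with GAL4-UAS reporter units and chimeric RXRa-Gal4 protein, treated 24 h. Reporter mRNA measured by RT-PCR, fluorescent labelling, HpaI digestion and capillary electrophoresis. Induction fitted against DMSO.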

[9] = BSK_3C_Proliferation: Cell Proliferation Assessment in the BioMAP Diversity Plus: 3C Assay (AID 2283006; active = hit-call score of the fitted dose curve at least 0.9, where 1 is the maximum; inactive = score below 0.9;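 as to AC50: potency may reflect either rise or fall in cell number versus DMSO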); conditions: primary human endothelial cells (HUVEC)
How it was run: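 Subconfluent HUVEC (3C system) cultured with chemical; relative cell number read at 48 h by sulforhodamine B total-protein staining (0.1% SRB after 10% TCA fixation, 560 nm). Bidirectional fit relative to DMSO.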

Measured: AC50

human Retinoid X Receptor beta (RXRb), RXRB (gene 6257), sequence (P28702 whole entry, looked up, the tested form may be a part): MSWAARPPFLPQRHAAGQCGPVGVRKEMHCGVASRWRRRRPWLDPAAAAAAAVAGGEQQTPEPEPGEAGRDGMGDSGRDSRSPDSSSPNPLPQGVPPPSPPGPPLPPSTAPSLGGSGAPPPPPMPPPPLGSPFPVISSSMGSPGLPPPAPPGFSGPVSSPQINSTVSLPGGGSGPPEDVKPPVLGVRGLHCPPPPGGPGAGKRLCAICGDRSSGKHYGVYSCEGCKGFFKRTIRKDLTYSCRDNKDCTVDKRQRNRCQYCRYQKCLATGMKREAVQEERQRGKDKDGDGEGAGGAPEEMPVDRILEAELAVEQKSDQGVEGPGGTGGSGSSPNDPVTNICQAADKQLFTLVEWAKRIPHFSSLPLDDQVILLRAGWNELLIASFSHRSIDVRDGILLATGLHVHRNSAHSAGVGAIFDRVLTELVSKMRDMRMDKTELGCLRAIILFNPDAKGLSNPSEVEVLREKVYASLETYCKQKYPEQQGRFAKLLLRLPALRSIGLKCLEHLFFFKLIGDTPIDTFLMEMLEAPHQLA
Nuclear receptor subfamily 1 group I member 2 (Homo sapiens), sequence (O75469 whole entry, looked up, the tested form may be a part): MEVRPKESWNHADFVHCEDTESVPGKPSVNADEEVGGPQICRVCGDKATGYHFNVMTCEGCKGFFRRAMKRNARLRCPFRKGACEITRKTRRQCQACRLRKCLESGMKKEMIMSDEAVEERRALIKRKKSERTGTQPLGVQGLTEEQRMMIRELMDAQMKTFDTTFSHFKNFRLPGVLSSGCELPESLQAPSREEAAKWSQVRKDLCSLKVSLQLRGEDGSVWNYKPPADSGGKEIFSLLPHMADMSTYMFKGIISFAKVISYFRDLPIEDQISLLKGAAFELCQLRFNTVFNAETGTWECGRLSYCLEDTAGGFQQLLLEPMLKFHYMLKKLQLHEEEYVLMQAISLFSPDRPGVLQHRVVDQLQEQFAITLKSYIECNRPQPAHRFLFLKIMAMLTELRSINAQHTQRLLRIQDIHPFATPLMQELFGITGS
Peroxisome proliferator-activated receptor gamma (Homo sapiens), sequence (P37231 whole entry, looked up): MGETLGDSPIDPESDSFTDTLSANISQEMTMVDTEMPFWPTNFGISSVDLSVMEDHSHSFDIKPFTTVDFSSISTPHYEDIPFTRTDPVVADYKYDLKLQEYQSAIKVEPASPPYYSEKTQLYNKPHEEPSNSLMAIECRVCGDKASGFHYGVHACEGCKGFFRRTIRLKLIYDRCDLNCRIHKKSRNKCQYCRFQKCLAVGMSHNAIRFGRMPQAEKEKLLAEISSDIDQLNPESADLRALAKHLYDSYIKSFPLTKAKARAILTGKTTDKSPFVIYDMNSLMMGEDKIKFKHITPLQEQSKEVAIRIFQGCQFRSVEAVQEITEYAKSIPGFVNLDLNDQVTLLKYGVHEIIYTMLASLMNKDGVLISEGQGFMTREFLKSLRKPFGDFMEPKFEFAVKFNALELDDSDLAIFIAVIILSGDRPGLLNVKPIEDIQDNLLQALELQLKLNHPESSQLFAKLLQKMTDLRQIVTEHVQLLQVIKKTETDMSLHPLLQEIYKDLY
Retinoic acid receptor RXR-alpha (Homo sapiens), sequence (P19793 whole entry, looked up, the tested form may be a part): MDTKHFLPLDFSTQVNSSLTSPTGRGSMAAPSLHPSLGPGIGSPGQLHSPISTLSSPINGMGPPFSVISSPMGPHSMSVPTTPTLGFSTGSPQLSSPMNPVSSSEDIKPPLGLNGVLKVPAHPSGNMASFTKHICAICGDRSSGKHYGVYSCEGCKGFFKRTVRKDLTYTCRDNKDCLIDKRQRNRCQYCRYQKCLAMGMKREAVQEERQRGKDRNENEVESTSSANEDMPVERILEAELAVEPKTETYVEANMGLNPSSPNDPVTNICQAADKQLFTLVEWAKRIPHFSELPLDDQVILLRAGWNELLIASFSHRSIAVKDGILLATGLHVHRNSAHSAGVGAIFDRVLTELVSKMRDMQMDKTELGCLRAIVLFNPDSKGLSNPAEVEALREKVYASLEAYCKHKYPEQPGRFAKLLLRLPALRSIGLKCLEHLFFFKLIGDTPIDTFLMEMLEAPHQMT
human Retinoic Acid Receptor gamma (RARg), RARG (gene 5916), sequence (P13631 whole entry, looked up, the tested form may be a part): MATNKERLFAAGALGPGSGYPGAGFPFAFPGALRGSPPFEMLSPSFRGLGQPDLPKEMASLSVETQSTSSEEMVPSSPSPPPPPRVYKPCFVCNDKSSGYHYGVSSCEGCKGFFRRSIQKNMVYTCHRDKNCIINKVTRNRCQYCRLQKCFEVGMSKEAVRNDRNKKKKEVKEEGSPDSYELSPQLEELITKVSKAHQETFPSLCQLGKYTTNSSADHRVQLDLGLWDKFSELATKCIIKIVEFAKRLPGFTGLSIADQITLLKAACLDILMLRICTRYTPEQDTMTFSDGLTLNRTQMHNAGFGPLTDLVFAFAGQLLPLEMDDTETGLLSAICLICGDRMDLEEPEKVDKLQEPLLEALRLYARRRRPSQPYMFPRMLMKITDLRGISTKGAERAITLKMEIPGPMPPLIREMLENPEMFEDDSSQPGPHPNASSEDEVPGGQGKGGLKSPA
human Thyroid Receptor alpha (THRa1), THRA (gene 7067), sequence (P10827 whole entry, looked up, the tested form may be a part): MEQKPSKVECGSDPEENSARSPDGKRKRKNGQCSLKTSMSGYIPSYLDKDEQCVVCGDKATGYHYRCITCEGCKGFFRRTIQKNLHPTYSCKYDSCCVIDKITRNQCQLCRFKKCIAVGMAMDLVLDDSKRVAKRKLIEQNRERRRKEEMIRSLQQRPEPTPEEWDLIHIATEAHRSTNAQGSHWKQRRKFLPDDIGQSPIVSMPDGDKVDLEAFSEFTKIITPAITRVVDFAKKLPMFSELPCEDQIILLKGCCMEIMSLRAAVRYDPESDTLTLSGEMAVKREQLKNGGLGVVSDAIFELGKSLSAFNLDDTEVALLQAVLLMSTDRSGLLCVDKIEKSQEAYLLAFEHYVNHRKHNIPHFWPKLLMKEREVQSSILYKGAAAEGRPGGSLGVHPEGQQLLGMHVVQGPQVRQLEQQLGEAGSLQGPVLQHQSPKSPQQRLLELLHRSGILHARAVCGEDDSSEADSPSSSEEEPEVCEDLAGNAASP
human RAR-related Orphan Receptor beta (RORb), RORB (gene 6096), sequence (Q92753 whole entry, looked up, the tested form may be a part): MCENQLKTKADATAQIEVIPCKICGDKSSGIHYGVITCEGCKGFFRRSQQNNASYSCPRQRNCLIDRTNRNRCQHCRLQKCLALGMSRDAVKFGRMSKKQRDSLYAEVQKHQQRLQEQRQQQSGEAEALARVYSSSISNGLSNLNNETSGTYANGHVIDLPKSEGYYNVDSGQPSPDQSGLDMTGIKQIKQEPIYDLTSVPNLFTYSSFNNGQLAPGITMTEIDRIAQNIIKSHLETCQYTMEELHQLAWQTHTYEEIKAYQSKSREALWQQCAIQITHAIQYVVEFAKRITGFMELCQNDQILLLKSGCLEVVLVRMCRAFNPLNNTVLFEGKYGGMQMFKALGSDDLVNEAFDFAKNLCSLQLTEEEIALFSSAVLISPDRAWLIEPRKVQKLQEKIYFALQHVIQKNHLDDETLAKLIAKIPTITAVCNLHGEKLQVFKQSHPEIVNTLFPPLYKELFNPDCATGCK
human RAR-related Orphan Receptor gamma (RORg), RORC (gene 6097), sequence (P51449 whole entry, looked up, the tested form may be a part): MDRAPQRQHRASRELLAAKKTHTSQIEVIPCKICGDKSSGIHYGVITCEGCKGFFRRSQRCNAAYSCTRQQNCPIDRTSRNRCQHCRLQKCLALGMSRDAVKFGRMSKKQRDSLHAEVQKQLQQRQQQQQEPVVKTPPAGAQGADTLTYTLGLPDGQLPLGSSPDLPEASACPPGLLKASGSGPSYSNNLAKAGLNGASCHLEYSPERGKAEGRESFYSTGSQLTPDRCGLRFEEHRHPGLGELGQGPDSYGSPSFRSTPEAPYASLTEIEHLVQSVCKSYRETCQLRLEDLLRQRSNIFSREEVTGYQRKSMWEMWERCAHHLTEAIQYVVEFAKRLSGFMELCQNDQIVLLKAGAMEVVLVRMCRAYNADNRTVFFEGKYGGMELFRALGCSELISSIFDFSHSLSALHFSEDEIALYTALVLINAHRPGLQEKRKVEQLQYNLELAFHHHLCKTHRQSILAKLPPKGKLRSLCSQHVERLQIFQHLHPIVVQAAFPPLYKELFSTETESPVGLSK

CC(C#N)CCC#N (centres undefined)
inactive: [1] | [2] | [3] | [4] | [5]

O=C(CCl)CCl
active: [7] 60.1 µM
not listed: [3] | [9]
inactive: all other assays above

ClCc1cccnc1
active: [1] 51.8 µM
inactive: [2] | [6] | [8] | [4] | [5]

CC(C)CCCCCCOC(=O)c1ccccc1C(=O)OCCCCCCC(C)C
active: [2] 1.84 µM
inactive: [9] | [6]

COS(=O)(=O)c1ccc(C)cc1
not listed: [3] | [9]
inactive: all other assays above

c1cc[c]([Hg][c]2ccccc2)cc1
active: [1] 25.2 µM
inactive: [2] | [6] | [8] | [4] | [5]

CC(C)(c1ccc(OCC2CO2)cc1)c1ccc(OCC2CO2)cc1 (centres undefined)
inactive: [1] | [2] | [7] | [8] | [4]

CCN(CC)C(=O)Cl
inactive: [1] | [2] | [6] | [4]

Fc1ccc(C2(Cn3cncn3)OC2c2ccccc2Cl)cc1 (centres undefined)
active: [2] 2.24 µM
inactive: [1] | [3] | [8]

CC1(C)Cc2cccc(O)c2O1
inactive: [9] | [2] | [3] | [8] | [4]

CCCCCCCCSC(=O)Oc1cc(Cl)nnc1-c1ccccc1
active: [1] 24.3 µM
inactive: [2] | [7] | [8] | [4]

N#CCc1ccc(Cl)cc1
not listed: [3] | [6] | [9]
inactive: all other assays above

CCCCC(CC)CO[N+](=O)[O-] (centres undefined)
active: [9] 30.8 µM | [4] 99.5 µM
inactive: [2] | [7] | [8]

CCc1ccccc1N
inactive: [1] | [2] | [6] | [7]

CC(C)(C)CC(C)(C)c1ccc(O)cc1
active: [9] 7.69 µM | [2] 8.34 µM and 7.58 µM and 5.92 µM | [4] 11.1 µM and 4.81 µM and 6.61 µM
inactive: [2] | [6] | [7] | [8] | [5]

O=C/C=C/c1ccccc1
active: [1] 28.7 µM | [2] 12.1 µM
inactive: [6] | [8] | [4]

OCC(O)CCl (centres undefined)
inactive: [1] | [2] | [6] | [8]

O=C(c1ccccc1)C(Cl)Cl
not listed: [9]
inactive: all other assays above

ClCCBr
not listed: [3] | [5] | [9]
inactive: all other assays above

CC(=[OH+])/C=C(/C)[O-].CC(=[OH+])/C=C(/C)[O-].CC(=[OH+])/C=C(/C)[O-].[Al]
not listed: [3] | [9]
inactive: all other assays above

c1ccc(N=NNc2ccccc2)cc1
active: [1] 65.7 µM | [2] 33.6 µM | [5] 134 µM
inactive: [3] | [8]

ClC1(Cl)C2(Cl)C3(Cl)C4(Cl)C(Cl)(Cl)C5(Cl)C3(Cl)C1(Cl)C5(Cl)C24Cl (centres undefined)
inactive: [9] | [2] | [6]

Cc1cc(=O)[nH]o1
inactive: [1] | [2] | [6] | [4]

ClCc1ccccn1
inactive: [1] | [2] | [6] | [8] | [5]

Cc1ccc2ccccc2c1C
active: [4] 100 µM
not listed: [7] | [9]
inactive: all other assays above

Nc1ccc(Cl)cc1C(=O)c1ccccc1
inactive: [7] | [8] | [5]
active: [1] 25.8 µM | [2] 10.5 µM | [4] 21.9 µM

COc1ccccc1OC
not listed: [3] | [5] | [9]
inactive: all other assays above

CCc1ccccc1C
not listed: [3] | [6] | [9]
inactive: all other assays above

Cc1cc(Cl)ccc1O[C@H](C)C(=O)O
active: [1] 37.4 µM
inactive: [2] | [6]

Clc1ccc(COC(Cn2ccnc2)c2ccc(Cl)cc2Cl)cc1 (centres undefined)
inactive: [8]
active: [1] 4.84 µM | [2] 0.44 µM | [4] 0.103 µM

CC1CN1P(=O)(N1CC1C)N1CC1C (centres undefined)
not listed: [3] | [6] | [9]
inactive: all other assays above

Cc1ccccc1N
inactive: [9] | [7] | [8] | [5]

CC(=O)c1cc(C(C)(C)C)cc2c1CCC2(C)C
inactive: [1]
active: [2] 5.5 µM | [8] 3.52 µM | [4] 0.446 µM

N#CN=C(N)N
inactive: [2] | [8]

COc1cccc(C=O)c1
inactive: [2] | [6]

Clc1ccc(C2(Cn3cncn3)CC(Br)CO2)c(Cl)c1 (centres undefined)
active: [2] 0.762 µM
inactive: [5]
